# In PMC7862700, “An all-to-all approach to the identification of sequence-specific readers for epigenetic DNA modifications on cytosine”:
# Key:
# Assay in all cases: DAPPL (digital affinity profiling via proximity ligation, sequencing); 10 mM Tris-HCl pH 7.5, 50 mM NaCl, 1 mM DTT, 4% glycerol, room temperature, 30 min; GST-TFs on glutathione beads, 16-mer random dsDNA library, 0.1% formaldehyde crosslink after washing; high values mean tight binding
# [1] = target: T1, FLI1 (Homo sapiens, UniProt Q01543 1-452); conditions: protein: recombinant; tags: N-terminal GST; dsDNA, one strand shown
# T1 sequence: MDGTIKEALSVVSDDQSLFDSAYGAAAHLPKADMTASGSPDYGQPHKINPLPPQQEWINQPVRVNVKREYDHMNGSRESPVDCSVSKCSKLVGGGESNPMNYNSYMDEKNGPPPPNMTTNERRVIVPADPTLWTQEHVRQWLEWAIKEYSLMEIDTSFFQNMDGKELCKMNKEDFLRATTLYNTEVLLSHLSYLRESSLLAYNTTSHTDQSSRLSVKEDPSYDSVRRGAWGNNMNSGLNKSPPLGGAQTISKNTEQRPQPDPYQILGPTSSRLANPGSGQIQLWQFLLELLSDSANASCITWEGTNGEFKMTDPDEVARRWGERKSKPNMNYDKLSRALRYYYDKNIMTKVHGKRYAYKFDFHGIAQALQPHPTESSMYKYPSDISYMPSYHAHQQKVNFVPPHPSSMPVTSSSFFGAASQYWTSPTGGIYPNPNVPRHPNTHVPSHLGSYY
# How it was run: (§1)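 The binding signal reported is, for every hexamer, its read frequency for a factor over its read frequency for the tag-only sample. Reads came from pools of yeast-expressed, GST-fused human transcription factors on glutathione beads, barcoded with DNA and mixed with that sample, which were incubated with 200 nmole of a random double-stranded 16-mer DNA library in Tris/NaCl/DTT/glycerol buffer at room temperature for 30 min. After washing, the pools were crosslinked with 0.1% formaldehyde, proximity-ligated with BsaI/T4 ligase for 1 h at 37 °C, PCR-amplified and sequenced on an Illumina NextSeq500.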
# [2] = target: T2, ELK1 (Homo sapiens, UniProt P19419 1-428); conditions: protein: recombinant; tags: N-terminal GST; dsDNA, one strand shown
# T2 sequence: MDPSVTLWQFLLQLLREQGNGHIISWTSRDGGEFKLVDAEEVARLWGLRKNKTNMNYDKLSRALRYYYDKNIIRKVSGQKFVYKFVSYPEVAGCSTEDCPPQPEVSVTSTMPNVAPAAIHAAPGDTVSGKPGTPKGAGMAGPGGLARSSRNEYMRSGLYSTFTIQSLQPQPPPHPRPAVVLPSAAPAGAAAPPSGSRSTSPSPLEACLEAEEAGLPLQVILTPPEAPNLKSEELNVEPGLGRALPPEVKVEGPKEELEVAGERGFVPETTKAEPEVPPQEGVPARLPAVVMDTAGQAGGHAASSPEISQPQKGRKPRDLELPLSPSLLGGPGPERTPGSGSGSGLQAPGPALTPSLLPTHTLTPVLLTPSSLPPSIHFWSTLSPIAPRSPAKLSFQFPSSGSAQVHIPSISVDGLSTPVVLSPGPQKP
# How it was run: as §1
# [3] = target: T3, GABPA (Homo sapiens, UniProt Q06546 1-454); conditions: protein: recombinant; tags: N-terminal GST; dsDNA, one strand shown
# T3 sequence: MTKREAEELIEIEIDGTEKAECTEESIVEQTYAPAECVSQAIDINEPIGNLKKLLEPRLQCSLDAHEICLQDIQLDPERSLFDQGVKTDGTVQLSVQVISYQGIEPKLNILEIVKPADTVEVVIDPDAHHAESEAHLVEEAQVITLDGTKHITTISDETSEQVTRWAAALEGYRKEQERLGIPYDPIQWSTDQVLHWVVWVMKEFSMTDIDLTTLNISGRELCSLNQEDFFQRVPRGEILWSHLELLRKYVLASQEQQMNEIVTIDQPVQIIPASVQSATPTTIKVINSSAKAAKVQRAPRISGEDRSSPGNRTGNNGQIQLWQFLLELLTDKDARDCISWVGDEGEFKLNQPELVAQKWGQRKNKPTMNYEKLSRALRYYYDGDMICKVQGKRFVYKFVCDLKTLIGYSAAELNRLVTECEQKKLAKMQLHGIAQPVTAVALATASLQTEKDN
# How it was run: as §1
# [4] = target: T4, ERG (Homo sapiens, UniProt P11308 1-479); conditions: protein: recombinant; tags: N-terminal GST; dsDNA, one strand shown
# T4 sequence: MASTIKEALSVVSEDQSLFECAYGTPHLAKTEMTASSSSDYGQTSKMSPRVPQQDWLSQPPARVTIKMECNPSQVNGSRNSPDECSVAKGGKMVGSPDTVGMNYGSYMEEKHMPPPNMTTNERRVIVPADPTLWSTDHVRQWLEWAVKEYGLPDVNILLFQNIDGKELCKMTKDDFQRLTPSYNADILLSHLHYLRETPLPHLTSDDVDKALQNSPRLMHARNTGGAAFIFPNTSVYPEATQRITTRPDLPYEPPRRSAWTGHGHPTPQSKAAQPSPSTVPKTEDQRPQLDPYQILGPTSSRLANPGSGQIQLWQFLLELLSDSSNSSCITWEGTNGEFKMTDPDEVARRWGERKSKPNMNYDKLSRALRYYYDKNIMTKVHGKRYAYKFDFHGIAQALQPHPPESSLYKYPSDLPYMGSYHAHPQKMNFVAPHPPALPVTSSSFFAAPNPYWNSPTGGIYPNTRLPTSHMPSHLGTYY
# How it was run: as §1
# [5] = target: ELF1 (Homo sapiens, UniProt P32519 1-619); conditions: protein: recombinant; tags: N-terminal GST; dsDNA, one strand shown
# How it was run: as §1
# [6] = target: T5, EHF (Homo sapiens, UniProt Q9NZC4 1-300); conditions: protein: recombinant; tags: N-terminal GST; dsDNA, one strand shown
# T5 sequence: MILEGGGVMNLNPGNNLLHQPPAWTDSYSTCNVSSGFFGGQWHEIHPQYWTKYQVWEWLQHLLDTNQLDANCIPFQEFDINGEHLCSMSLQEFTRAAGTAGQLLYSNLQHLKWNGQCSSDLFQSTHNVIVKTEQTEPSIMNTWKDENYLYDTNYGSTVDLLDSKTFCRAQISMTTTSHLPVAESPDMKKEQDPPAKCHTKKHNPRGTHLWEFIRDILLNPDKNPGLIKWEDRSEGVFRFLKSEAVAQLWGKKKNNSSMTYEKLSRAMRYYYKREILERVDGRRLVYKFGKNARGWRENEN
# How it was run: as §1
# [7] = target: SPI1 (Homo sapiens, UniProt P17947 1-270); conditions: protein: recombinant; tags: N-terminal GST; dsDNA, one strand shown
# How it was run: as §1
# [8] = target: SPIB (Homo sapiens, UniProt Q01892 1-262); conditions: protein: recombinant; tags: N-terminal GST; dsDNA, one strand shown
# How it was run: as §1
# [9] = target: T6, ELK3 (Homo sapiens, UniProt P41970 1-407); conditions: protein: recombinant; tags: N-terminal GST; dsDNA, one strand shown
# T6 sequence: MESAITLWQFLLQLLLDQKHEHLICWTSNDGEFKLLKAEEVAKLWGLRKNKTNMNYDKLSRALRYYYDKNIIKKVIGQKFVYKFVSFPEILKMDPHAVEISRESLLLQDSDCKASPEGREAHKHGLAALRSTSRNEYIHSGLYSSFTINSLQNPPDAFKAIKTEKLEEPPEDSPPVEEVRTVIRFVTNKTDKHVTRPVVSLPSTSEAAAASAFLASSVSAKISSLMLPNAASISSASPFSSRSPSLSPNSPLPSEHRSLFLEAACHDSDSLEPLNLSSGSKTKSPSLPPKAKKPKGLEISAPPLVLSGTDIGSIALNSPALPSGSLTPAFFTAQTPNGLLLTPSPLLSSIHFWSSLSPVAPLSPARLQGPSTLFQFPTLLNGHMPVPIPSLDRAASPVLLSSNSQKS
# How it was run: as §1
# [10] = target: T7, FEV (Homo sapiens, UniProt Q99581 1-238); conditions: protein: recombinant; tags: N-terminal GST; dsDNA, one strand shown
# T7 sequence: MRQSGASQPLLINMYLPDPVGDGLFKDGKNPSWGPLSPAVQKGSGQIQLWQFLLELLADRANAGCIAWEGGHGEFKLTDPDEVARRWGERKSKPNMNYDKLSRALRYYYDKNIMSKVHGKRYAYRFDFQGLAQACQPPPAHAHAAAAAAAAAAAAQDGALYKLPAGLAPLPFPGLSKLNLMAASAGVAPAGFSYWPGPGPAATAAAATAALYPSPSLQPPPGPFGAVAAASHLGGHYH
# How it was run: as §1
# [11] = target: ETV5 (Homo sapiens, UniProt P41161 1-510); conditions: protein: recombinant; tags: N-terminal GST; dsDNA, one strand shown
# How it was run: as §1
# [12] = target: HSF1 (Homo sapiens, UniProt Q00613 1-529); conditions: protein: recombinant; tags: N-terminal GST; chain copies: 3; dsDNA, one strand shown
# How it was run: as §1
# [13] = target: ELF4 (Homo sapiens, UniProt Q99607 1-663); conditions: protein: recombinant; tags: N-terminal GST; dsDNA, one strand shown
# How it was run: as §1
# [14] = target: T8, ELK4 (Homo sapiens, UniProt P28324-2 1-405); conditions: protein: recombinant; tags: N-terminal GST; dsDNA, one strand shown
# T8 sequence: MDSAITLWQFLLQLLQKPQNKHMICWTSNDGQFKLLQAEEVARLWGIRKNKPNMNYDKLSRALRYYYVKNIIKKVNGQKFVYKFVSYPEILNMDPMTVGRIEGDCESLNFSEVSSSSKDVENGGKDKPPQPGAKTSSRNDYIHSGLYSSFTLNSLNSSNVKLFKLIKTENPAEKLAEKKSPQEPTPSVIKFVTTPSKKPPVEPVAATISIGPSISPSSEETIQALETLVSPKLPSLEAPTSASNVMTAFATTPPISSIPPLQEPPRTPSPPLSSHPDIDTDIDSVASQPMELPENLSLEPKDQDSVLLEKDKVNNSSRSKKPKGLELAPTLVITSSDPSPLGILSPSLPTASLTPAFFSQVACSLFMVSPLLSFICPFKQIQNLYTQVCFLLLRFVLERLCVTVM
# How it was run: as §1
# [15] = target: T9, ELF3 (Homo sapiens, UniProt P78545 1-371); conditions: protein: recombinant; tags: N-terminal GST; dsDNA, one strand shown
# T9 sequence: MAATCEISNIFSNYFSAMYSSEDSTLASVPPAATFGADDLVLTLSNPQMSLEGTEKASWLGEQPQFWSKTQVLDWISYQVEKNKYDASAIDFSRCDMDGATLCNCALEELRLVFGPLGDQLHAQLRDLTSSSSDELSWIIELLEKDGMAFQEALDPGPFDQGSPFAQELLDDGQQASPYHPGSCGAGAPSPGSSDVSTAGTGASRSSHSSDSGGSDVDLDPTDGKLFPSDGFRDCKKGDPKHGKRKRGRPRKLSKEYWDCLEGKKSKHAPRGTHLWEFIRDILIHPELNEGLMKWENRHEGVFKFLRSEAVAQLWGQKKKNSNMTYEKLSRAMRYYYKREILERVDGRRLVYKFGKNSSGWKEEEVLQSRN
# How it was run: as §1
# [16] = target: CRX (Homo sapiens, UniProt O43186 1-299); conditions: protein: recombinant; tags: N-terminal GST; dsDNA, one strand shown
# How it was run: as §1
# [17] = target: ETV1 (Homo sapiens, UniProt P50549 1-477); conditions: protein: recombinant; tags: N-terminal GST; dsDNA, one strand shown
# How it was run: as §1
# Chain of HSF1 (Q00613 whole entry): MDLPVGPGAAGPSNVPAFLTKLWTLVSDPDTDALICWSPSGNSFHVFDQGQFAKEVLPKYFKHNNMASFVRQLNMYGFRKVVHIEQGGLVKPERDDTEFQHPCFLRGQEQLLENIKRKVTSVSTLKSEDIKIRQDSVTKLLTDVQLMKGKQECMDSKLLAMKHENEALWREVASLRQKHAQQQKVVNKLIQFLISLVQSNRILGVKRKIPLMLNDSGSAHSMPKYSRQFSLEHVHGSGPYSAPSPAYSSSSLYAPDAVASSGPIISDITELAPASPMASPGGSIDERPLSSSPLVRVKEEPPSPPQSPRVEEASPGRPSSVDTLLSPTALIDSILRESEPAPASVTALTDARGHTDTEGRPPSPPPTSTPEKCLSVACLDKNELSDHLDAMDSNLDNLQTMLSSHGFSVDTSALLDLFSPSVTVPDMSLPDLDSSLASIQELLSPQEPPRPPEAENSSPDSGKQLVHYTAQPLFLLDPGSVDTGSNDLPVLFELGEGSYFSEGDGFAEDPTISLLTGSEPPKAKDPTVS
# Chain of ETV5 (P41161 whole entry): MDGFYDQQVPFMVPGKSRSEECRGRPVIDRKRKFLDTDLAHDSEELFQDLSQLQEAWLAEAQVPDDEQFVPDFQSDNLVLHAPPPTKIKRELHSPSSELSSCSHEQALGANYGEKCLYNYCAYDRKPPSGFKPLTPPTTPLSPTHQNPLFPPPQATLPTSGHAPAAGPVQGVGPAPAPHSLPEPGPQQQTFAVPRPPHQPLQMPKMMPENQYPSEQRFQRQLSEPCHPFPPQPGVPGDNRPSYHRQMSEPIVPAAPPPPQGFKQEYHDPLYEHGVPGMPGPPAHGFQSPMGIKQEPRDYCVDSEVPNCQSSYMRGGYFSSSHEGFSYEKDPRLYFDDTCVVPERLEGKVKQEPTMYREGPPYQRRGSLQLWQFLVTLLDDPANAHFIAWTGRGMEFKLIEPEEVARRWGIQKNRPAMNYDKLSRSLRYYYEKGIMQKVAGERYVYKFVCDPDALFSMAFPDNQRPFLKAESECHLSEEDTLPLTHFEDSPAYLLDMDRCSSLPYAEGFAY
# Chain of SPIB (Q01892 whole entry): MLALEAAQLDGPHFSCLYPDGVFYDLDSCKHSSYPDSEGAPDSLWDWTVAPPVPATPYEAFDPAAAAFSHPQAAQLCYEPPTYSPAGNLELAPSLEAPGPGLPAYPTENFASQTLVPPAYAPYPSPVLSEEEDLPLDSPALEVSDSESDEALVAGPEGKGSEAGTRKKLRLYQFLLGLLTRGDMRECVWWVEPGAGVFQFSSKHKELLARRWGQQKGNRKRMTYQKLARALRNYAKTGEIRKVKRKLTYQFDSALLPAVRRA
# Chain of ELF4 (Q99607 whole entry): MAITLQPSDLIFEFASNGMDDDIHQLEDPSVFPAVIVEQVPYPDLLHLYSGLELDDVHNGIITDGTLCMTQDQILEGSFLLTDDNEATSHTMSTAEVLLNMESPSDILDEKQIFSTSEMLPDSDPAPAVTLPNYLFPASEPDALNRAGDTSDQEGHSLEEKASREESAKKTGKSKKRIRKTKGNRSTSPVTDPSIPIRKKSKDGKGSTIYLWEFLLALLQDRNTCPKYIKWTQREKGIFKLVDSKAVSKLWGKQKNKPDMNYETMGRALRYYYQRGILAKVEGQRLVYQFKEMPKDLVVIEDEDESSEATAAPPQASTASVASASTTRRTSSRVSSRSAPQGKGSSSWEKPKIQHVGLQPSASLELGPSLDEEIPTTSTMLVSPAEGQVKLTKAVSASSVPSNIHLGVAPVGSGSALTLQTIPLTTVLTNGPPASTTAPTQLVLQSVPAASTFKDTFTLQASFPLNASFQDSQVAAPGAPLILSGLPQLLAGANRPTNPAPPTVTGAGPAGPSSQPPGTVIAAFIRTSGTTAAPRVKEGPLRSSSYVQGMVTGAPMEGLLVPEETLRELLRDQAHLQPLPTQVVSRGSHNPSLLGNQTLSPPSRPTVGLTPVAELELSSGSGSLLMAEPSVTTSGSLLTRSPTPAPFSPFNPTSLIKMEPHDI
# Chain of ELF1 (P32519 whole entry): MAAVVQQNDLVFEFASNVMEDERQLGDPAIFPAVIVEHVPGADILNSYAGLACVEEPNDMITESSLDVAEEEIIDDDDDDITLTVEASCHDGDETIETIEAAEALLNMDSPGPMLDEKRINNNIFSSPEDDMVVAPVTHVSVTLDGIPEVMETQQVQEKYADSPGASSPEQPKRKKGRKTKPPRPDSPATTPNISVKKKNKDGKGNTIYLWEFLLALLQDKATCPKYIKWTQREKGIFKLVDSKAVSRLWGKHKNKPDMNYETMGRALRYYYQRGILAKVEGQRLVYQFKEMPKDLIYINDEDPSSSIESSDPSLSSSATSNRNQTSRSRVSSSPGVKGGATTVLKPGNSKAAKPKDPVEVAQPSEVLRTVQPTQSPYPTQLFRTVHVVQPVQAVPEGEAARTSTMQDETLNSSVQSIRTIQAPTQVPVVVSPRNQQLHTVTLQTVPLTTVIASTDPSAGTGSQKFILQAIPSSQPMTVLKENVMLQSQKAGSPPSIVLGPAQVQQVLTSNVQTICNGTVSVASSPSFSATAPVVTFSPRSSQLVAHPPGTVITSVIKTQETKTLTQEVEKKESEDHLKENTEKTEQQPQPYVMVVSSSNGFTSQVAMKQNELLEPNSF
# Chain of ETV1 (P50549 whole entry): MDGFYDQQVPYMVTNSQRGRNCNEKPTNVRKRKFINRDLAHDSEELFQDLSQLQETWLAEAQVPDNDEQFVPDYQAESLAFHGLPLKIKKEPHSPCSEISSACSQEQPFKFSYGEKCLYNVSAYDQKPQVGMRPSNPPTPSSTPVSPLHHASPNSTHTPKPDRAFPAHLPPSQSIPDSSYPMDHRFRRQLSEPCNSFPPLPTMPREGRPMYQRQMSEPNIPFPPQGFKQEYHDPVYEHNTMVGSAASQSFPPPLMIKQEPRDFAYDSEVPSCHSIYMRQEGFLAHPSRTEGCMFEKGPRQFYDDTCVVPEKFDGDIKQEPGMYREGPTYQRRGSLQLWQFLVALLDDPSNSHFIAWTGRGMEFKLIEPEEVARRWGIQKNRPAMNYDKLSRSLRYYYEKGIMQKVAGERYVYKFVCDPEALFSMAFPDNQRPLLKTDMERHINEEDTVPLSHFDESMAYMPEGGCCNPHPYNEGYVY
# Chain of CRX (O43186 whole entry): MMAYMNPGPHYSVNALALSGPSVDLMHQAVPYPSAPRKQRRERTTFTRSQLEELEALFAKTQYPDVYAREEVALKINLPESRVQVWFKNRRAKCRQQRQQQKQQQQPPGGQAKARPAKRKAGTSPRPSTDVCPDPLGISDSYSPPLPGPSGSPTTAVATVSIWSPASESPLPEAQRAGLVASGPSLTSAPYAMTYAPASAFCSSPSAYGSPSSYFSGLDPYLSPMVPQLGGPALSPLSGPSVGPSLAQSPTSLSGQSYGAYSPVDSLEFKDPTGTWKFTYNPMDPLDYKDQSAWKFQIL
sequence,measurement,setting,value
CGGCTA,binding signal,[1],"1.16 fold enrichment (6-mer frequency, TF over GST control)"
same,binding signal,[2],"1.14 fold enrichment (6-mer frequency, TF over GST control)"
same,binding signal,[3],"1.1 fold enrichment (6-mer frequency, TF over GST control)"
same,binding signal,[4],"1.1 fold enrichment (6-mer frequency, TF over GST control)"
same,binding signal,[5],"1.15 fold enrichment (6-mer frequency, TF over GST control)"
same,binding signal,[6],"1.13 fold enrichment (6-mer frequency, TF over GST control)"
same,binding signal,[7],"1.16 fold enrichment (6-mer frequency, TF over GST control)"
same,binding signal,[8],"1.21 fold enrichment (6-mer frequency, TF over GST control)"
same,binding signal,[9],"1.02 fold enrichment (6-mer frequency, TF over GST control)"
same,binding signal,[10],"1.23 fold enrichment (6-mer frequency, TF over GST control)"
same,binding signal,[11],"1.19 fold enrichment (6-mer frequency, TF over GST control)"
same,binding signal,[12],"1.07 fold enrichment (6-mer frequency, TF over GST control)"
same,binding signal,[13],"1.07 fold enrichment (6-mer frequency, TF over GST control)"
same,binding signal,[14],"1.11 fold enrichment (6-mer frequency, TF over GST control)"
same,binding signal,[15],"1.05 fold enrichment (6-mer frequency, TF over GST control)"
same,binding signal,[16],"1.18 fold enrichment (6-mer frequency, TF over GST control)"
same,binding signal,[17],"1.2 fold enrichment (6-mer frequency, TF over GST control)"
